# Measurements taken from the supplement of paper PMC6555819.
# Columns and labels:
# Assay in all cases: PBM binding z-score (relative to random genomic background probes); higher = stronger binding; sequences stand for … in GC…GCGATTGACAGCGTAGAATGAAGG
# [1] = tested on: PPARg:RXRa DBDmut IVT, anti-RXR (DBD mutation: RXRa K156A/R161A, NR concentration 270 nM, RXRa partner concentration 90 nM)
# Procedure, shortened: (§1)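 Custom Agilent 4×180K protein-binding microarrays carried double-stranded probes, each with a 34-nt variable region. These regions held direct-repeat seeds, single-nucleotide variants, half-site ablations and random human genomic background sequences. Ligand-free nuclear receptor dimers were incubated on the arrays for 1 h, antibodies against each partner (one per run) detected binding, and scanned fluorescence was regression-normalized. Binding z-scores take the random background probes as reference.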
# [2] = tested on: PPARg:RXRa IVT, anti-PPARg (NR concentration 270 nM, RXRa partner concentration 90 nM)
# Procedure, shortened: as §1
# [3] = tested on: PPARg DBDmut:RXRa IVT, anti-PPARg (DBD mutation: PPARg1 K132A/R137A, NR concentration 270 nM, RXRa partner concentration 90 nM)
# Procedure, shortened: as §1
# [4] = tested on: PPARg DBDmut IVT, anti-PPARg (DBD mutation: PPARg1 K132A/R137A, NR concentration 270 nM)
# Procedure, shortened: as §1
# [5] = tested on: PPARg homodimer (NR concentration 180 nM)
# Procedure, shortened: as §1
# [6] = tested on: PXR:RXRa (NR concentration 270 nM, RXRa partner concentration 90 nM)
# Procedure, shortened: as §1
# [7] = tested on: PXR homodimer (NR concentration 270 nM)
# Procedure, shortened: as §1
# [8] = tested on: RARa:RXR (NR concentration 270 nM, RXRa partner concentration 90 nM)
# Procedure, shortened: as §1
# [9] = tested on: RARa homodimer (NR concentration 270 nM)
# Procedure, shortened: as §1
# [10] = tested on: RARb:RXRa (NR concentration 270 nM, RXRa partner concentration 90 nM)
# Procedure, shortened: as §1
sequence,measurement,setting,value
TGAATGAGGTTAAAGACCAGGGAACGTGGCGTCG,PBM binding z-score,[1],1.75
same,PBM binding z-score,[2],2.7
same,PBM binding z-score,[3],1.19
same,PBM binding z-score,[4],0.401
same,PBM binding z-score,[5],0.683
same,PBM binding z-score,[6],1.08
same,PBM binding z-score,[7],-0.0383
same,PBM binding z-score,[8],2.17
same,PBM binding z-score,[9],0.0679
same,PBM binding z-score,[10],1.84
GCTATTAGTTGAGAGGGCAACCGAATGATTCTCG,PBM binding z-score,[1],0.549
same,PBM binding z-score,[2],0.28
same,PBM binding z-score,[3],0.117
same,PBM binding z-score,[4],-0.0279
same,PBM binding z-score,[5],0.87
same,PBM binding z-score,[6],0.651
same,PBM binding z-score,[7],-0.0553
same,PBM binding z-score,[8],0.826
same,PBM binding z-score,[9],0.278
same,PBM binding z-score,[10],1.4
CCTACTGGGCGATCAGGTCATTGATATCAACGTT,PBM binding z-score,[1],1.18
same,PBM binding z-score,[2],1.66
same,PBM binding z-score,[3],-0.36
same,PBM binding z-score,[4],-0.403
same,PBM binding z-score,[5],0.86
same,PBM binding z-score,[6],1.29
same,PBM binding z-score,[7],0.227
same,PBM binding z-score,[8],1.47
same,PBM binding z-score,[9],0.157
same,PBM binding z-score,[10],1.6
TCTCGGAGGACACGAAGGTCAGGGCTTTCCAGAG,PBM binding z-score,[1],1.37
same,PBM binding z-score,[2],0.884
same,PBM binding z-score,[3],-0.402
same,PBM binding z-score,[4],-1.18
same,PBM binding z-score,[5],1.07
same,PBM binding z-score,[6],1.89
same,PBM binding z-score,[7],0.452
same,PBM binding z-score,[8],2.52
same,PBM binding z-score,[9],-0.205
same,PBM binding z-score,[10],3.48
TAGCCTAGGTCATTGGGCCCGTATAGTACGCATC,PBM binding z-score,[1],1.78
same,PBM binding z-score,[2],3.02
same,PBM binding z-score,[3],0.545
same,PBM binding z-score,[4],-0.654
same,PBM binding z-score,[5],0.54
same,PBM binding z-score,[6],1.75
same,PBM binding z-score,[7],0.165
same,PBM binding z-score,[8],2
same,PBM binding z-score,[9],-0.326
same,PBM binding z-score,[10],3.74
GTACCAAGGTTAATAGGTCGTTGATGAGTAGGCG,PBM binding z-score,[1],1.85
same,PBM binding z-score,[2],3.6
same,PBM binding z-score,[3],0.0971
same,PBM binding z-score,[4],-0.158
same,PBM binding z-score,[5],2.1
same,PBM binding z-score,[6],1.69
same,PBM binding z-score,[7],0.273
same,PBM binding z-score,[8],2.82
same,PBM binding z-score,[9],0.938
same,PBM binding z-score,[10],2.5
TCATATAGGTAAGCAGGTGAAAGTCCGTAAGTTA,PBM binding z-score,[1],4.03
same,PBM binding z-score,[2],3.94
same,PBM binding z-score,[3],0.357
same,PBM binding z-score,[4],0.715
same,PBM binding z-score,[5],0.516
same,PBM binding z-score,[6],0.257
same,PBM binding z-score,[7],0.129
same,PBM binding z-score,[8],0.662
same,PBM binding z-score,[9],0.214
same,PBM binding z-score,[10],0.318
CGTCAAAGTTCAACTAAGATAACGTAAAGCACGC,PBM binding z-score,[1],0.308
same,PBM binding z-score,[2],2.03
same,PBM binding z-score,[3],1.72
same,PBM binding z-score,[4],2.53
same,PBM binding z-score,[5],4.35
same,PBM binding z-score,[6],4.78
same,PBM binding z-score,[7],3.71
same,PBM binding z-score,[8],4.27
same,PBM binding z-score,[9],2.93
same,PBM binding z-score,[10],5.08
TCTTATAGATCAGCAGGTTAAGAAAGCTGGCCAA,PBM binding z-score,[1],1.67
same,PBM binding z-score,[2],0.0176
same,PBM binding z-score,[3],0.00144
same,PBM binding z-score,[4],-0.0268
same,PBM binding z-score,[5],0.0461
same,PBM binding z-score,[6],0.161
same,PBM binding z-score,[7],-0.509
same,PBM binding z-score,[8],0.109
same,PBM binding z-score,[9],-0.091
same,PBM binding z-score,[10],0.115
TCTAGTTGGTCATAGGTCACACACTCGAAATGCG,PBM binding z-score,[1],2.59
same,PBM binding z-score,[2],4.4
same,PBM binding z-score,[3],1.15
same,PBM binding z-score,[4],1.18
same,PBM binding z-score,[5],3.12
same,PBM binding z-score,[6],3.48
same,PBM binding z-score,[7],1.07
same,PBM binding z-score,[8],4.39
same,PBM binding z-score,[9],1.88
same,PBM binding z-score,[10],3.22
CGTCCAAGGTCATAGCAGGTCAGTGAAGACAGAT,PBM binding z-score,[1],3.54
same,PBM binding z-score,[2],4.67
same,PBM binding z-score,[3],0.604
same,PBM binding z-score,[4],1.12
same,PBM binding z-score,[5],3.76
same,PBM binding z-score,[6],6.05
same,PBM binding z-score,[7],2.47
same,PBM binding z-score,[8],5.07
same,PBM binding z-score,[9],1.79
same,PBM binding z-score,[10],5.09
CGAACTAGGTCATCCAGGACGGTGAATACATTGA,PBM binding z-score,[1],7.81
same,PBM binding z-score,[2],8.21
same,PBM binding z-score,[3],2.02
same,PBM binding z-score,[4],0.711
same,PBM binding z-score,[5],0.484
same,PBM binding z-score,[6],1.5
same,PBM binding z-score,[7],0.391
same,PBM binding z-score,[8],2.02
same,PBM binding z-score,[9],0.0502
same,PBM binding z-score,[10],3.78
